Screening results: PubChem, National Center for Advancing Translational Sciences (NCATS)
Hits are enriched below; roughly 14% of the tested compounds scored in any of these assays.
HCMV inh – human cytomegalovirus inhibition. activity change, negative = inhibition, % at 57.5 µM. AID 1259415. actives 4.5% (n = 410,000). HFF cells, HCMV-luciferase reporter, 72 h; stronger effect = lower value; in the data active means activity change below about -60%; inconclusive means no clear call, values can overlap the other calls; inactive means above about -39%
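Screen run at 2 compound doses on HFFs infected with reporter HCMV, MOI 1 PFU/cell. Luciferase activity from cell lysates at 72 h post infection gave inhibition relative to buffer-only and Salinomycin wells.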
Sm TGR inh – S. mansoni TGR enzyme inhibition; Potency, µM (highest dose often 114 µM), without a hit: at the top dose activity change, negative = inhibition, actives largely listed as inhibitors; actives 3% (n = 360,000); purified TGR, DTNB reduction, TNB absorbance 405 nm; Q962Y6; further: potency means the concentration at half of the fitted maximal effect; nearly all actives have a fitted effect of over 60% in size
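First, TGR (20 nM dispensed) and NADPH were mixed with compound. Second, a 15 min room-temperature incubation followed. Third, further NADPH and then DTNB were added to start the reaction. Finally, TNB absorbance was monitored kinetically.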
Pf growth 96h – inhibits malaria parasite growth, 96 h; P. falciparum luciferase reporter growth, 96 h; AID 504834; Potency, µM (doses to about 28.7 µM), without a hit: top-dose activity change, negative = inhibition, most hits filed as inhibitors; actives 6.9% (n = 320,000); further: potency means the concentration at half of the fitted maximal effect
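96 h incubation, 37 C, 5% CO2, of luciferase-reporter P. falciparum-infected RBCs (2% hematocrit, 0.05% parasitemia final) with test compounds; endpoint luminescence.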
Pf growth 48h – inhibits P. falciparum growth in the first generation, 48 h. P. falciparum luciferase growth in erythrocytes, 48 h. Potency, µM (top dose mostly 28.7 µM), without a hit: top-dose activity change, negative = inhibition, hits mostly inhibitors. actives 5.9% (n = 310,000); further: potency means the concentration at half of the fitted maximal effect
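Here the parasites carry a stable luciferase gene and grow inside erythrocytes in Albumax-based RPMI medium with compound for one erythrocytic cycle. Activity is scored as loss of luminescent signal.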
Giardia FBPA inh – Giardia lamblia aldolase inhibition; A8B2U2; purified Giardia FBPA; Potency, µM (highest dose often 59.6 µM), without a hit: top-dose activity, negative = inhibition, actives largely listed as inhibitors; actives 0.71% (n = 290,000); further: potency means the concentration at half of the fitted maximal effect; nearly all actives have a fitted effect of over 55% in size
Target sequence (A8B2U2 whole entry, looked up): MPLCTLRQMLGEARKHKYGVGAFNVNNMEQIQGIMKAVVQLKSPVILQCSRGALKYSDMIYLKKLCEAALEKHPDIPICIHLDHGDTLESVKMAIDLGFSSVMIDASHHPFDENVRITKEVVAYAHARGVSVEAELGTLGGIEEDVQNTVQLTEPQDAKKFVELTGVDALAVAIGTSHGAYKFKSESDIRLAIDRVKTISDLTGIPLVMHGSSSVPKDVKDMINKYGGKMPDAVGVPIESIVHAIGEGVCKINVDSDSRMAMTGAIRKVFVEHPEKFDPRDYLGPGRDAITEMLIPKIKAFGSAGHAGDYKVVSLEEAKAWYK
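40 nM FBPA preincubated 10 min at RT with compound (up to 57.5 uM final), then substrate plus GAPDH/TPI/NAD/arsenate coupling and diaphorase/resazurin added. Fluorescence read after 20 min at RT, 525/598 nm.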
* marks the source's active call; other numbers are inactive results; i = inactive; ? = inconclusive; nt = no result given; ! = a repeat was not active; [ ] = remark or other dose. Unless noted, the call rests on the fitted dose curve; in most records, active means well fitted curve in the direction sought with a large enough effect; inconclusive means small, poorly fitted or top-dose-only effect, or another doubt; inactive means no such curve, though single readings can be large; an effect the other way counts as inactive or inconclusive. On the % scale 0 is the no-effect control and ±100 the full control effect.

SMILES	HCMV inh	Sm TGR inh	Pf growth 96h	Pf growth 48h	Giardia FBPA inh
Cc1ccc(N(C)S(=O)(=O)c2cccc(C(=O)NC3CC(C)(C)NC(C)(C)C3)c2)cc1	4.7	-12.0%	?	?	nt
Cc1cccc(-c2cc(C(=O)NCCCn3ccnc3)c3ccccc3n2)c1	nt	1.2%	?	?	5.8%
CSc1sc(C(=O)OC(C)C)c2c1C(=O)CC(C)(C)C2	29.9	0.7%	?	7.38µM*	-0.9%
Cc1ccc(NC(=O)CN(C)C(=O)c2cccc(S(=O)(=O)NCc3ccco3)c2)cc1	-3.7	-27.1%	9.28µM*	-6.1%	nt
COc1ccccc1NC(=O)c1c(N=Cc2c(O)ccc3ccccc23)cnn1C	-89.2*	50.1µM*	?	7.38µM*	?
COc1ccc(C)cc1N1CC(C(=O)Nc2ccccc2C(=O)NC2CC2)CC1=O (centres undefined)	0.0	1.9%	-12.1%	?	nt
COCC1CCCCN1C(=O)C1CCN(c2nc(-c3ccccc3)nc3c2CCC3)CC1 (centres undefined)	?	-16.7%	-24.0%	9.28µM*	nt
COc1cccc(CNC(=O)CSc2nnc(C)c3c(C)n(-c4ccccc4)nc23)c1OC	-19.1	-4.3%	nt	nt	nt
O=[N+]([O-])c1ccccc1-c1cc(-c2ccccc2Br)no1	71.1	nt	nt	nt	nt
CCCN1C(=O)C[C@H](S(=O)(=O)c2ccccc2)[C@H]1c1ccc(C#N)cc1	-19.3	nt	nt	nt	nt
NC(=O)c1ccc(NC(=O)c2ccc(COc3ccccc3Br)cc2)cc1	-19.2	-2.0%	47.6%	18.9%	nt
C=CCNC(=O)c1c(N)n(CCN2CCOCC2)c2nc3ccccc3nc12	20.4	4.2%	39.6%	-14.9%	-23.1%
COc1cccc(N2CCN(C(=O)c3c(C)oc4ncnc(N5CCCCC5)c34)CC2)c1	-38.7	-8.5%	nt	nt	nt
COc1ccccc1-c1cc(C(F)(F)F)nc(S(C)(=O)=O)n1	-104.3*	28.2µM*	?	nt	2.2%
CCNc1ncc2nc(-c3ccc(OC)cc3)c(=O)n(Cc3cccc(OC)c3)c2n1	nt	nt	nt	nt	-4.2%
CCC1c2ccc(C)n2CCN1C(=O)Nc1ccc(F)cc1 (centres undefined)	-6.2	10µM*	-1.7%	nt	?
O=c1[nH]c2c(cc1CNCCN1CCOCC1)c(-c1cccc(F)c1)nn2-c1ccccc1	nt	-0.3%	-6.4%	2.08µM*	6.5%
CCCCCCOc1ccc(/C(C)=N/NC2=NCCN2)cc1	-96.2*	1.2%	-7.7%	?	?
CCN(CC)CCN(C(=O)CCS(=O)(=O)c1ccccc1)c1nc2cc(OC)c(OC)cc2s1	7.1	14.1µM*	22.7%	2.4%	?
CCN(CC)c1nc(-c2ccccn2)nc(-c2ccccc2)c1C#N	-93.2*	-1.4%	4.15µM*	?	14.8%
COc1ccc(-n2nnnc2S(=O)(=O)Cc2ccc(C(=O)O)cc2)cc1	-18.3	12.6µM*	25.0%	?	12.2%
CC1CN(C(=O)c2ccc(COc3ccc4ccccc4c3)o2)CC(C)O1 (centres undefined)	45.4	31.6µM*	188.5%	42.7%	-19.7%
Cc1ccc(NC2=NC3(CCCCC3)N=C(N)N2)c(C)c1	-30.4	0.3%	8.28µM*	?	-6.1%
COc1ccc2oc(=O)c(-c3nc(-c4cc(OC)c(OC)c(OC)c4)no3)cc2c1	-8.2	-1.4%	nt	nt	nt
Cc1nn(CCC(=O)NCc2ccc(N(C)C)cc2)c(=O)c2nn(-c3ccccc3)c(C)c12	-62.7*!	-8.1%	?	-12.3%	nt
SMILES	HCMV inh	Sm TGR inh	Pf growth 96h	Pf growth 48h	Giardia FBPA inh
O=C(NCCN1CCCCC1)c1cccc2c1C(=O)c1ccc(N3CCCC3)cc1S2(=O)=O	-65.0*	nt	nt	nt	nt
O=C(CCNS(=O)(=O)c1ccccc1)N1CCN(C(c2ccccc2)c2ccccc2)CC1	-11.2	-24.5%	5.86µM*	?	nt
Cc1ccc(NC(=O)c2ccc3c(=O)n4c(nc3c2)CCCCC4)nc1	-7.7	-2.4%	3.2%	28.8%	nt
COc1cc(C(=O)O/N=C2/C=CC(=O)C(C)=C2C)cc(OC)c1OC	-105.2*	-31.4%	?	49.0%	3.97µM*
CCn1cc(C(=O)O)c(=O)c2cc(F)c(N3CCN(S(=O)(=O)c4ccc(NC(=O)OC)cc4)CC3)cc21	-63.0*	1.0%	?	4.65µM*	-19.1%
COc1cc2c(cc1OC)C(C)N(C(=O)c1cc3n(n1)C(C(F)(F)F)CC(c1ccco1)N3)CC2 (centres undefined)	9.6	25.1µM*	nt	6.57µM*	?
COc1ccc(CNc2nc(-c3ccc4c(c3)OCO4)nc3ccccc23)c(OC)c1	nt	nt	nt	nt	-1.5%
COc1ccc(-c2csc(Nc3cccc(C)n3)n2)cc1	253.4	-22.6%	?	146.2%	7.7%
CCN(Cc1ccccc1)S(=O)(=O)c1ccc(C(=O)N(CCCN(C)C)c2nc3cc4c(cc3s2)OCO4)cc1	-64.9*	-18.3%	?	?	nt
CCN1CCc2nc3sc(C(=O)Nc4cccc(Cl)c4C)c(N)c3cc2C1	?	0.0%	nt	nt	nt
CC1=C/C(=C\C=C(C#N)C#N)N(C)c2ccccc21	-80.7*	10.2%	3.9%	18.3%	-5.1%
COC(=O)c1ccccc1S(=O)(=O)N1CCC(C(=O)N2CCC2)CC1	-16.6	?	-3.0%	11.1%	nt
Cc1ccc(NC(=O)CCl)cc1S(=O)(=O)N1CCCCCC1	-97.7*	7.94µM*	9.28µM*	-5.7%	-3.0%
COc1cnc(-c2ccccn2)nc1Oc1cccc(Cl)c1	-28.4	2.1%	2.62µM*	?	?
CN(C)S(=O)(=O)Oc1ccsc1C(=O)Nc1ccccc1Cl	-13.0	-5.9%	5.6%	?	2.4%
Cc1ccccc1C(=O)NC(=S)Nc1ccc(N2CCOCC2)cc1	42.9	?	-4.2%	14.8%	-5.6%
Cc1nc2sc(C(c3cccs3)N3CCN(c4ccccc4)CC3)c(O)n2n1 (centres undefined)	-69.7*	3.4%	5.8%	1.1%	3.4%
COc1ccc(S(=O)(=O)NCCSCc2ccco2)cc1OC	7.6	11.2µM*	?	nt	-2.3%
CCOC(=O)[C@]12Cc3cc(OC)ccc3[C@H]1N(CC(=O)OC)C(=O)c1cc(OC)ccc12	-106.9*	nt	nt	nt	nt
COC(=O)Cn1ncc2c3ccccc3n(Cc3ccccc3)c2c1=O	12.1	10.3%	5.22µM*	?	-4.4%
Cc1cc(C)n(CCNC(=O)CC2C(=O)NCCN2Cc2ccccc2C(F)(F)F)n1 (centres undefined)	-1.9	35.5µM*	-1.5%	-5.2%	-18.1%
CCN(CC(=O)Nc1sc2c(c1C#N)CCC(C)C2)CC(=O)NC1CCS(=O)(=O)C1 (centres undefined)	28.8	-23.8%	11.7µM*	0.0%	-11.9%
CC[C@H](C)C(=O)O[C@H]1CCC=C2C=C[C@H](C)[C@H](CC[C@@H]3C[C@@H](O)CC(=O)O3)[C@H]21	?	3.9%	5.0%	?	0.4%
C[C@H](NCc1ccccc1)c1ccccc1	nt	nt	nt	nt	-0.5%
O=C(NC1CCCCC1)C(=O)c1ccccc1F	40.0	nt	nt	nt	nt
